The text below walks through data of ChEMBL document CHEMBL4513216, “Probing the Open Global Health Chemical Diversity Library for Multistage-Active Starting Points for Next-Generation Antimalarials” (ACS Infect Dis, 2020).

The campaign covered roughly 65,000 compounds. About 2,100 (3.2%) showed an effect of 50% or more. The median lay at about -52%. Many of the other results were omitted from the sample, so strong results are more common in it than they were.

The test system of this assay is Plasmodium falciparum. The assay can be described thus: Screen against P. falciparum Asexual Blood Stage (ABS), at 5uM. The following applies: tested at 5 uM. Type of assay: functional, Dd2.
For `Cc1ccc(N2CCO[C@H]3CN(C(=O)c4cccc(C)n4)C[C@H]32)nn1`, the INHIBITION was -46.4%.
To `CCN(c1ccc(C(=O)NCc2cc[nH]n2)cc1)C(C)C` belongs 60.1%.
`O[C@H]1CCCC[C@@H]1N1CCN(CCCc2ccc3c(c2)OCO3)CC1`: the INHIBITION is given as 28.7%.
Under `CCSCCC(=O)NC1CCN(C(C)c2ccccc2)CC1` (stereo not given) stands -58.8%; under `CC(=O)N1CC2C[C@]2(NC(=O)c2ccco2)C1` (stereo not given in full), 50.3%.
Under `Cc1ccccc1OCn1ccc(C(=O)NCCN2CCOCC2)n1` stands -44.8%; under `COc1ccccc1C(=O)N1CCOCC1c1c(C)n[nH]c1C` (stereo not given), 57.5%; under `CN(Cc1ccoc1)C(=O)CN1C(=O)OC(C)(C)C1=O`, -47.7%.
In the case of `OC[C@H]1CN(C2Cc3ccccc3C2)C[C@H]1CN1CCC(O)CC1`, the INHIBITION stood at 15.1%.
As to `COCCN1C[C@@H]2[C@@H](OC)CCN(Cc3ccc(C)o3)[C@@H]2C1`, the INHIBITION is 3.04%.
For the compound `Cc1noc(C)c1CN1CCC(c2nc3cc(Cl)ccc3o2)CC1`, the INHIBITION is 58.5%.
In the case of `CCc1ccc(CN(C)C(=O)c2cnc3c(c2)nc(N)n3CC)nc1`, the INHIBITION is listed as -20.9%.
Under `Cc1cccc(Cn2cc(Br)c(NS(C)(=O)=O)n2)c1` stands -96.25%; under `CC(C)(C)c1nnnn1CC(=O)N(CCC#N)c1ccccc1`, -55.4%; under `COc1cc(CN(C)Cc2cccnc2)c(SC)cc1OC`, -61.6%.
`CC(C)(C)c1ccc(S(=O)(=O)CCN2CCNC(=O)CC2)cc1`: the INHIBITION is -97.7%.
Under `COc1cccc(CN2CCCCCC2c2cccs2)c1OC` (stereo not given) stands -70.3%.
Take `COc1ccc(NC(C)c2nnnn2-c2ccccc2)cc1F` (stereo not given): the INHIBITION is on record as -2.6%.
`CN(C)C(C)(C)CNC(=O)C(C)(C)c1ccccc1F`: the INHIBITION turned out to be 53.3%.
For `CC(O)(CNC(=O)c1c(F)cccc1Cl)c1ccco1` (stereo not given), the INHIBITION turned out to be -45.8%.
With `CC(=O)c1ccc(NC(=O)c2ccc3c(c2)C2(CCCCC2)CN3)cc1`, the INHIBITION is 20.8%.
With `C[C@@H]1CN(C2(C(=O)N3CCOCC3)Cc3ccccc3C2)C[C@H](C)O1`, the INHIBITION is given as -22.3%.
In the case of `CC(C)c1nnc(CN2CCCC(Cn3cncn3)C2)o1` (stereo not given), the INHIBITION stood at 53.1%.
Consider `Cc1nc(CN(C)C2CCN(Cc3c(C)noc3C)C2)no1` (stereo not given), for which the INHIBITION is given as -19.4%.
For `O=C(CCc1nccs1)N1CCN(c2ccccn2)CC1`, the INHIBITION is -127%.
To `CCc1cccc(N2CCC(NC(=O)C3CCC3)CC2)c1` belongs -52.2%.
Under `Cc1ccccc1C1(C(=O)NCCN2CCCC2)CCOCC1` stands -5.04%; under `CN(C)c1ncc(I)c(C2CCCCN2C)n1` (stereo not given), 57.8%; under `Cc1ccc(C(=O)N(C)CCCc2cnn(C)c2)cc1N1CCNC1=O`, -86.4%.
With `O=C(CN1CCCC1Cn1cccn1)NCCC1=CCCCC1` (stereo not given), the INHIBITION is given as -61.8%.
On to `O=C(NCCN1CCCC1)c1cc2c(s1)CCN2c1ncccn1`, for which the INHIBITION stood at -36.4%.
Turning to `CNCC(=O)N1CCCC(c2nccnc2Oc2cccc(F)c2)C1` (stereo not given), the INHIBITION turned out to be 55.4%.
As to `CC1Cc2cc(-c3cncn3CC(=O)NC(C)(C)C)ccc2N1C` (stereo not given), the INHIBITION came to 54.2%.
With `CC(C)N(Cc1ccc(C(=O)O)o1)C(C)C`, the INHIBITION is given as -21.6%.
Under `CCn1ccnc1C1CCCN(c2nccc3ccccc23)C1` (stereo not given) stands 30.8%.
As to `CN(Cc1ccccc1)CC1CC2(CO1)CN(Cc1cnn(C)c1)C2` (stereo not given), the INHIBITION worked out at 52.1%.
As for `OCCCNc1nc(O)c2c(n1)-c1ccccc1CC21CCCCC1`, the INHIBITION is 4.32%.
With `Cc1noc(C)c1CN1CCN(C(C)c2nc(C3CC3)no2)CC1` (stereo not given), the INHIBITION is -77.5%.
Consider `CC(C)CSCCCNC(=O)C1CCC1`, for which the INHIBITION is -47.5%.
Consider `c1ccc(C[C@H]2CN(Cc3nccs3)CC[C@H]2OCC2CC2)cc1`, for which the INHIBITION is given as 40.9%.
For the compound `Cc1nc(CN2CCCC(NCc3ccc4ccccc4c3)C2)no1` (stereo not given), the INHIBITION was -9.17%.
As for `CC(C)c1nnc2n1CCN(C(=O)Cc1csc(C(C)(C)C)n1)C2`, the INHIBITION is 20.2%.
As to `CC(CCc1ccc(F)c(F)c1)NS(=O)(=O)Cc1ccon1` (stereo not given), the INHIBITION is on record as -44.6%.
As to `CCc1nnc(CN2CCC(N3CCN(CC)C3=O)CC2)o1`, the INHIBITION is given as -39.7%.
For `Cc1cc(C)n(CC(C)NC(=O)NCc2c(C)cc(C)[nH]c2=O)n1` (stereo not given), the INHIBITION is given as -51.8%.
For `CN(C)C(=O)COCc1cncc2c1CCN(Cc1ccccn1)C2`, the INHIBITION is listed as 25.8%.
To `Cn1cc(NC(=O)Cn2cc(-c3ccccc3)ncc2=O)cn1` belongs -15.3%; to `CCN(CC)CC1CN(Cc2cccc(C#N)c2)Cc2nccn2C1` (stereo not given), -6.06%.
Turning to `COC[C@H]1CCCN1c1nccc(-c2cnn(-c3ccccc3C)c2)n1`, the INHIBITION came out at -32.9%.
Turning to `COC(=O)CNCC1(O)CCCN(Cc2cccc(F)c2F)C1=O` (stereo not given), the INHIBITION is recorded as -51%.
As for `OC1(CN2CCC(Oc3cccc(C(F)(F)F)c3)CC2)CNCCOC1` (stereo not given), the INHIBITION was 64.7%.
`Cc1nnc(N2CC[C@H]3C[C@H](C(=O)N4CCOCC4)O[C@H]3C2)s1`: the INHIBITION is on record as -42.1%.
In the case of `Cc1ccc(OCc2occc2C(=O)O)cc1`, the INHIBITION was -66.2%.
Under `Cc1nc(C2CCCN2CCCn2c(=O)oc3ccccc32)no1` (stereo not given) stands -44.1%.
`O=C(CC1CC1)N[C@@H]1CN(C(=O)c2ccsc2)C[C@@H]2CCCO[C@@H]21`: the INHIBITION was -17.8%.
In the case of `Cc1ccc(NC2CCN(C(=O)c3c(C)noc3C)CC2)nn1`, the INHIBITION is -103%.
Turning to `Cc1nc(CN2CCCC(N(C)Cc3nccn3C)C2)no1` (stereo not given), the INHIBITION is reported as -29.4%.
`O=C1CC2(CCCCN2C(=O)c2ccco2)CN1c1cccnc1` (stereo not given): the INHIBITION is listed as -138%.
Consider `COCCNc1ncc(-c2cccc(OC)c2)c(-c2nccn2C)n1`, for which the INHIBITION stood at 69.3%.
In the case of `CC(=O)c1c(C)nn(CC(=O)Nc2ccc(Br)cc2)c1C`, the INHIBITION amounted to 66.7%.
Regarding `CN(Cc1ccco1)[C@@H]1CN(Cc2cccs2)C[C@@H]2CCCO[C@@H]21`, the INHIBITION is on record as 65.3%.
Consider `OC1(CNCc2csc(-c3ncccn3)n2)CCCNC1` (stereo not given), for which the INHIBITION is listed as -26.6%.
To `COCCCNC(=O)c1cc(C(C)C)nc(N2CCCC2)n1` belongs -93.7%.
Regarding `CC(C(=O)Nc1ccc(N2CCOCC2)nc1)n1cncn1` (stereo not given), the INHIBITION is -27%.
With `CN(C)C(=O)c1cn[nH]c1C1(C)CCCN(Cc2ccccn2)C1` (stereo not given), the INHIBITION turned out to be -73.2%.
Take `Fc1cccc(CNCC2OCCc3cn(CC4CCOCC4)nc32)c1` (stereo not given): the INHIBITION is on record as 17.8%.
Consider `CC(C)c1cc(C(=O)NCCN2CCOCC2)nc(N2CCCC2)n1`, for which the INHIBITION was -70.3%.
Regarding `O=C(O)C1CCCN1c1nc(-c2ccc(Cl)c(Cl)c2)cc(C(F)(F)F)n1` (stereo not given), the INHIBITION was -8.45%.
On to `CN(CC1(O)CCCN(Cc2cccc(F)c2F)C1=O)C1CCCCC1` (stereo not given), for which the INHIBITION was 65%.
`Cn1nc(C(=O)NCc2ccc(Cl)cc2)c2c1CCS(=O)(=O)C2`: the INHIBITION is -79%.
Turning to `O=C(c1ccc[nH]1)N1CCn2cc(Cn3cccn3)nc2C1`, the INHIBITION was -68.4%.
Regarding `Cc1cc(CN(C)C(=O)Nc2ccccc2C)no1`, the INHIBITION is listed as -85.5%.
In the case of `CC(C)CNC(=O)c1cccc(CN2CCc3c(ncn3C)C2)c1`, the INHIBITION is reported as -103%.
For `CSc1ccc(C(CNC(C)=O)N2CCc3sccc3C2)cc1` (stereo not given), the INHIBITION is -77.1%.
To `O=C(C1CCCC1)N1CCOC(c2nc(-c3ncccn3)no2)C1` (stereo not given) belongs -66.9%.
In the case of `CC(C)c1nc(N2CCC(N3CCCCCC3)CC2)c2cnn(C)c2n1`, the INHIBITION is 51.9%.
To `CCn1nc2c(cc1=O)CN(Cc1nc(CCOC)no1)CC2` belongs -151%; to `CN(C)C(=O)CC1CC2(CCN(Cc3ccsc3)CC2)c2ccccc21` (stereo not given), 14.2%.
For `Cn1cc(C(NCc2ccc(F)cc2)c2cccc(F)c2)cn1` (stereo not given), the INHIBITION is reported as 13.6%.
Under `CN(Cc1ccc(F)cc1)C(=O)c1ccoc1CN1CCNC(=O)C1` stands -169%.
With `CC(C)C(=O)NCCC(=O)N1CCN(c2ccccn2)CC1`, the INHIBITION is reported as -172%.
Regarding `CN1CCN(C(CNC(=O)CCn2cccn2)c2cccs2)CC1` (stereo not given), the INHIBITION was -29.5%.
To `CCOC1COC2(CCN(C(=O)c3cccc(C)n3)CC2)C1` (stereo not given) belongs -46%.
`Cc1noc(C)c1CN1CCC2(CC1)NC(=O)CC2c1ccccc1` (stereo not given): the INHIBITION turned out to be -39.2%.
In the case of `Cn1cnc2c1C(COCc1cccnc1)N(Cc1ccccc1)CC2` (stereo not given), the INHIBITION is listed as 23.7%.
In the case of `CC(C)NC(=O)C1CN(C(=O)NCc2ccccc2)CC12CCOCC2` (stereo not given), the INHIBITION is reported as -153%.
Under `CCc1c(C)nc2ccccc2c1N1CCC(O)CC1` stands 0.854%; under `CCOc1c(CNCCCn2ccnc2)cc(Cl)cc1OC`, 66.5%; under `O=C([C@@H]1CC[C@@H]2[C@@H](CCN2Cc2ccoc2)O1)N1CCCC1`, -94.6%.
Consider `Cc1ccc(N(CCC#N)C(=O)CN2CCCC2c2ccsc2)cc1` (stereo not given), for which the INHIBITION is listed as 46.2%.
To `O=C(c1cccc(Cn2ccnc2)c1)N1CCCC(n2ccnc2)C1` (stereo not given) belongs -59.1%; to `CN(CCCc1cc(-c2ccc(F)cc2)n(C)n1)CC(=O)NC(N)=O`, -152%; to `Cc1cc(C[C@@H]2CCC[C@H]2NCc2ccccc2C)on1`, 65.1%.
For the compound `Cc1cccc(NC2CCN(C(=O)Nc3ccc(F)c(F)c3)CC2)n1`, the INHIBITION is reported as -20.3%.
For `c1cncc(COCc2n[nH]c3c2CN(Cc2ccco2)C3)c1`, the INHIBITION is listed as -89.3%.
Take `COc1ncc(C2(O)CCN(Cc3c(F)cccc3F)CC2)c(OC)n1`: the INHIBITION is given as 13.1%.
Turning to `c1coc(CN2CCC3(CCOCC3COCC3CC3)CC2)c1` (stereo not given), the INHIBITION is 62.3%.
Turning to `CCOC(=O)[C@]12CCCN(Cc3cccs3)C[C@H]1CN(CC(C)C)C2`, the INHIBITION is reported as 14.6%.
Consider `Cc1cnc(CCN(C)C(=O)c2cccc(C)c2O)s1`, for which the INHIBITION is given as -152%.
Consider `Cc1nccn1-c1ccc(N2CCC(NC(C)CC(C)C)CC2)cc1` (stereo not given), for which the INHIBITION is recorded as 30.2%.
Take `CC(=O)N1CCC2(CCCN(C(=O)CCN3CCCCC3)C2)C1` (stereo not given): the INHIBITION is given as -141%.
As to `CO[C@H]1CN(C)S(=O)(=O)[C@@]12CCN(Cc1ccccc1)C2`, the INHIBITION is -53.8%.
To `CC(=O)N1N=C(COc2ccc3c(c2)OCO3)OC1c1cccc(Cl)c1` (stereo not given) belongs -125%; to `c1cnc(NCc2noc3c2CN(CCN2CCCC2)CC3)nc1`, -63.3%.
For the compound `O=C(C1CCOCC1)N1CCC(OCc2cccnc2)CC1`, the INHIBITION is recorded as -110%.
